# Experimental data: PubChem BioAssay
# Where “and” joins values, the source holds several entries; their conditions need not be identical. Equal values may be shown once. Inconclusive results are not listed. Calls of active or inactive are those of the source. Rule as the data show it, unless noted: active = inhibition above about 80%; inactive = the rest.
# Tests used:
# [1] = viability rescue of complex I mutant cybrids, primary screen, cell-based, galactose medium, ATP luminescence (AID 1645843;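 active = z-score of at least 1.8 in each of two replicates, scored against plate mean and spread of sample wells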;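 also: positive z means more ATP and so rescue of galactose-driven cybrid death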); details: complex I mutant cybrid cells, 72 h, stronger effect = higher value
# [2] = LFS_MB_1R medulloblastoma cell growth inhibition, synergistic combos for chromothripsis tumors, cisplatin or BGB combos (AID 1671452); details: LFS_MB_1R medulloblastoma cells, stronger effect = higher value;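 also: cells exposed for 96 hours before readout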
# [3] = CRL2098 osteosarcoma cell growth inhibition, synergistic combos for chromothripsis tumors, BGB or cisplatin IC20 combos (AID 1671454); details: CRL2098 osteosarcoma cells, drug combinations, stronger effect = higher value;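 also: cells exposed for 96 h before readout; 0% = vehicle DMSO and 100% = killing by high DMSO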
# [4] = HD-MB03 medulloblastoma cell growth inhibition, synergistic combos for chromothripsis tumors, BGB or cisplatin IC20 combos (AID 1671455; in the data active = inhibition above about 83%;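 also: 0% = vehicle DMSO and 100% = high DMSO as cytotoxic control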); details: HD-MB03 medulloblastoma cells, stronger effect = higher value
# [5] = UWB1.289 ovarian carcinoma cell growth inhibition, synergistic combos for chromothripsis tumors, BGB or cisplatin combos (AID 1671456); details: UWB1.289 ovarian carcinoma cells, stronger effect = higher value;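 also: cells exposed to compound for four days; 0% = vehicle DMSO and 100% = killing by high DMSO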
# [6] = LFS_MB_2R medulloblastoma cell growth inhibition, synergistic combos for chromothripsis tumors, cisplatin combos (AID 1671457); details: LFS_MB_2R medulloblastoma cells, stronger effect = higher value;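 also: cells exposed to compound for four days before readout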
# [7] = UWB1.289_BRCA1 ovarian cancer growth, cell-based, BGB or cisplatin combinations (AID 1671459); details: UWB1.289 BRCA1 ovarian carcinoma, drug combinations, stronger effect = higher value
# [8] = human astrocyte viability loss, single and combined drugs, cytotoxicity control for chromothriptic childhood tumor combination screen, cell-based, BGB or cisplatin IC20 combos (AID 1671460); details: Human astrocytes, drug combinations, stronger effect = higher value;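 also: cells exposed to compounds for 96 hours before viability readout; 0% = vehicle and 100% = killing control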
# [9] = growth inhibition of BT084 medulloblastoma cells, cell-based, ICGC_MB145, cisplatin and BGB IC40 combos (AID 1671461); details: drug combinations, stronger effect = higher value;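 also: cells exposed to drugs for 96 hours; 0% = vehicle DMSO and 100% = high DMSO full killing control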
# [10] = growth inhibition of RCMB18 medulloblastoma cells, cell-based, cisplatin and BGB IC40 combos (AID 1671462); details: stronger effect = higher value;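 also: cells exposed to compound for four days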
# [11] = growth inhibition of CRL1545 osteosarcoma cells, cell-based, cisplatin and BGB IC20 combos (AID 1671464); details: stronger effect = higher value;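 also: cells exposed to compound for 96 hours before readout; 0% = vehicle DMSO and 100% = high DMSO killing control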
# [12] = target: Mitogen-activated protein kinase 7 (Homo sapiens) (UniProt Q13164); experiment: ERK5 transactivation activators in reporter cells, primary screen, cell-based, HTS (AID 1508626;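 active = luciferase signal above three times the same-plate solvent-only control wells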;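 also: luciferase driven by Gal4-ERK5 fusion binding five Gal4 sites before minimal TATA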); details: HeLa Gal4-ERK5 transactivation, 18 h, at 5 µM, stronger effect = higher value
# Chain of Mitogen-activated protein kinase 7 (Homo sapiens) (Q13164 whole entry, looked up, the tested form may be a part): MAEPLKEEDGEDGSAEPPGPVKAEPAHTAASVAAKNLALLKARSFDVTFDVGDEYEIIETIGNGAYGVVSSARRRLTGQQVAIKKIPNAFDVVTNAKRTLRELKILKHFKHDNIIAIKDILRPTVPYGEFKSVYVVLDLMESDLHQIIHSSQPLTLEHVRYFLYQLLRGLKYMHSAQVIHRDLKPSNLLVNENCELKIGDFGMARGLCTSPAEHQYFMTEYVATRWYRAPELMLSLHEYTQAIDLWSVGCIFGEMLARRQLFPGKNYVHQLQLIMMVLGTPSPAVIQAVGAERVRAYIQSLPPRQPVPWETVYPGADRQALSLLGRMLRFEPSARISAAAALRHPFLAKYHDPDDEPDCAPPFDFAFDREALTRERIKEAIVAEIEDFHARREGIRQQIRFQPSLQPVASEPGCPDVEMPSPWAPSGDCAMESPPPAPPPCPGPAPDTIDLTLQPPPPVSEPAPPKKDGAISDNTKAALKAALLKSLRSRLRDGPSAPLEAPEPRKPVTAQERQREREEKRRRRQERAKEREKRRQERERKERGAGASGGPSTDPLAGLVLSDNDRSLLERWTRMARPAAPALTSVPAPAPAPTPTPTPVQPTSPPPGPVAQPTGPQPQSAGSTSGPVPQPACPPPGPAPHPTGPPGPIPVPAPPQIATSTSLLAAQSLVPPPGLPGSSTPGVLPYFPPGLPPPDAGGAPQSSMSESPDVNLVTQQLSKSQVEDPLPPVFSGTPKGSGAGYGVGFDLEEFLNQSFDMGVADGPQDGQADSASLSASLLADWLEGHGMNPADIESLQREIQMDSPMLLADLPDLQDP
# [13] = target: ATP-dependent translocase ABCB1 (Homo sapiens) (UniProt P08183); experiment: MDR1 (ABCB1) efflux transporter inhibition, cell-based (AID 377; in the data active = fluorescence slope change above about 50%); details: MDR1-expressing cells, fluorescent substrate accumulation slope; stronger effect = higher value; concentration not given here
# Chain of ATP-dependent translocase ABCB1 (Homo sapiens) (P08183 whole entry, looked up): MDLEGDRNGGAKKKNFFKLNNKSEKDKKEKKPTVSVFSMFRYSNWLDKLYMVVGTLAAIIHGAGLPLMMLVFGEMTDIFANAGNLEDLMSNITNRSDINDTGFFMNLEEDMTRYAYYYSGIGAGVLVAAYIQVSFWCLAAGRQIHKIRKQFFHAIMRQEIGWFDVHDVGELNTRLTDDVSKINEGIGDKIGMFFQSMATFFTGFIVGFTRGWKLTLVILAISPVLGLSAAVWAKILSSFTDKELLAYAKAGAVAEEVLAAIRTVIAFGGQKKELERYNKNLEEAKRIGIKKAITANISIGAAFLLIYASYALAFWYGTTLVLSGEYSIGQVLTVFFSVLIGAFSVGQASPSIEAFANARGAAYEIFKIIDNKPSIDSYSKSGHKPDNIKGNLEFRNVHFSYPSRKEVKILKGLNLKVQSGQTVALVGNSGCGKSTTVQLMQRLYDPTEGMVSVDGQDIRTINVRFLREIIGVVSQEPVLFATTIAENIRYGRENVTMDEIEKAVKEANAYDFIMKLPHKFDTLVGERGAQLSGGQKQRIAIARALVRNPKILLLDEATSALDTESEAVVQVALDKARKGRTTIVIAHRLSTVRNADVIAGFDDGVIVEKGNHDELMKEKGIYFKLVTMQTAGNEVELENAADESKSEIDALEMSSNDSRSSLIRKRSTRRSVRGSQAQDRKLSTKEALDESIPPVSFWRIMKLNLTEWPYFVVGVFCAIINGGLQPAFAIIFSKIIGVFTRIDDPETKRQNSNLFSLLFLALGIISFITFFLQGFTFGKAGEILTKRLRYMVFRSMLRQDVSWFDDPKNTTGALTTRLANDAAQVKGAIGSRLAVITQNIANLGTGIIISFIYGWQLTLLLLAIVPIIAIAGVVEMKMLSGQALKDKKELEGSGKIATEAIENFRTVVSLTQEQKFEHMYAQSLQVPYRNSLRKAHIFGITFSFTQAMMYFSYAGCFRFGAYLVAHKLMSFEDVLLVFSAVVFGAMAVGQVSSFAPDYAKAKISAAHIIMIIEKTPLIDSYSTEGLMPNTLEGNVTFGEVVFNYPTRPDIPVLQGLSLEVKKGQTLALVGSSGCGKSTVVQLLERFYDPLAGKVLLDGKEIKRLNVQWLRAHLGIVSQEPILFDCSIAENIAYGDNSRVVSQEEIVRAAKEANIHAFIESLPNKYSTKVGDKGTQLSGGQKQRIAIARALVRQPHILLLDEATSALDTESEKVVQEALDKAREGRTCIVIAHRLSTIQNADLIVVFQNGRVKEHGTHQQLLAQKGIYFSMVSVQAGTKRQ
# [14] = measured here: combination with BGB IC40, at 0.05 µM
# [15] = measured here: combination with cisplatin, at 0.5 µM
# [16] = measured here: combination with cisplatin, at 5 µM
# [17] = measured here: combination with BGB at IC20, at 0.5 µM
# [18] = measured here: combination with cisplatin at IC20, at 0.5 µM
# [19] = measured here: combo with BGB at IC20, at 0.5 µM
# [20] = measured here: combo with cisplatin at IC20, at 0.5 µM
# [21] = measured here: inhibition with BGB combination, at 0.05 µM
# [22] = measured here: inhibition with cisplatin combination, at 0.05 µM
# [23] = BGB combination, concentration series, at 5 µM
# [24] = cisplatin combination, concentration series, at 5 µM
# [25] = measured here: combo with BGB IC20, at 0.5 µM
# [26] = measured here: combo with cisplatin IC20, at 0.5 µM
# [27] = cisplatin combination, at 0.5 µM
# [28] = measured here: BGB IC40 combination 0.05 uM, at 0.05 µM
# [29] = measured here: BGB IC40 combination, at 0.05 µM
# [30] = measured here: with BGB IC20 combination, at 0.5 µM
# [31] = measured here: with cisplatin IC20 combination, at 0.5 µM
structure (smiles),measurement,setting,value
Nc1ccc2cc3ccc(N)cc3nc2c1,z-score,[1],-2.66 (inactive)
same,inhibition,[2]; at 0.5 µM,-22.9% (inactive)
same,inhibition,[2]; [14],-30.9%
same,inhibition,[2]; [15],-45.7%
same,inhibition,[2]; [16],99.1%
same,inhibition,[3]; at 0.5 µM,-33.9% (inactive)
same,inhibition,[3]; [17],-34.4%
same,inhibition,[3]; [18],-50.2%
same,inhibition,[4]; at 0.5 µM,-6.54% (inactive)
same,inhibition,[4]; [19],19.2%
same,inhibition,[4]; [20],-34.6%
same,inhibition,[5]; at 0.5 µM,-1.27% (inactive)
same,inhibition,[5]; [21],-20.6%
same,inhibition,[5]; [22],-13.2%
same,inhibition,[6]; at 0.5 µM,-9.07% (inactive)
same,inhibition,[6]; [15],-2.23%
same,inhibition,[6]; [16],84.3%
same,inhibition,[7]; [23],100%
same,inhibition,[7]; at 0.5 µM,-1.03% (inactive)
same,inhibition,[7]; [24],115%
same,inhibition,[8]; at 0.5 µM,-4.99% (inactive)
same,inhibition,[8]; [25],0.031%
same,inhibition,[8]; [26],-30.9%
same,inhibition,[9]; at 0.5 µM,-51.8% (inactive)
same,inhibition,[9]; [27],-55.3%
same,inhibition,"[9]; cisplatin combination, at 5 µM",80.4%
same,inhibition,[9]; [28],-6.84%
same,inhibition,"[9]; single agent, at 5 µM",89.8%
same,inhibition,[10]; at 0.5 µM,-8.62% (inactive)
same,inhibition,"[10]; cisplatin combo, at 5 µM",83.1%
same,inhibition,[10]; [29],9.55%
same,inhibition,[10]; [15],-20.8%
same,inhibition,"[10]; single agent, at 5 µM",73.5%
same,inhibition,[11]; at 0.5 µM,-34.4% (inactive)
same,inhibition,[11]; [30],-17.3%
same,inhibition,[11]; [31],-43%
same,inhibition,"[11]; single agent, at 0.05 µM",-52.5%
same,inhibition,"[11]; single agent, at 5 µM",100%
O=C(Oc1cccc2cccnc12)c1ccccc1,luciferase signal,[12],44 AU (inactive)
O=C(CCCN1CCC(O)(c2ccc(Br)cc2)CC1)c1ccc(F)cc1,luciferase signal,[12],52 AU (inactive)
CNCCc1ccccn1,fluorescence slope change,[13],28.1% (inactive)
same,luciferase signal,[12],64 AU (inactive)
CN(C(=O)C(Cl)Cl)c1ccc(OC(=O)c2ccco2)cc1,luciferase signal,[12],44 AU (inactive)
CN1CCC(=C2c3ccccc3CCc3cccnc32)CC1,z-score,[1],0.04 (inactive)
CCCCOc1cc(C(=O)OCCN(CC)CC)ccc1N,z-score,[1],0.26 (inactive)
CC(C(=O)O)c1ccc2c(c1)Cc1cccnc1O2 (stereo not drawn),z-score,[1],0.415 (inactive)
CCOc1nc2cccc(C(=O)O)c2n1Cc1ccc(-c2ccccc2-c2nn[nH]n2)cc1,z-score,[1],0.64 (inactive)
CCCCOC(=O)c1ccc(O)cc1,luciferase signal,[12],88 AU (inactive)
Oc1c(I)cc(Cl)c2cccnc12,luciferase signal,[12],52 AU (inactive)
N=C(N)N1CCc2ccccc2C1,z-score,[1],0.125 (inactive)
O=c1cc[nH]c(=O)[nH]1,inhibition,[2]; at 0.5 µM,-40% (inactive)
same,inhibition,[2]; [14],-59%
same,inhibition,[2]; [15],-48%
same,inhibition,[2]; [16],-36.2%
same,inhibition,[3]; at 0.5 µM,-92.2% (inactive)
same,inhibition,[3]; [17],-94.9%
same,inhibition,[3]; [18],-107%
same,inhibition,[4]; at 0.5 µM,-17.8% (inactive)
same,inhibition,[4]; [19],-14.7%
same,inhibition,[4]; [20],-22.4%
same,inhibition,[5]; at 0.5 µM,-18% (inactive)
same,inhibition,[5]; [21],-36%
same,inhibition,[5]; [22],-27.8%
same,inhibition,[6]; at 0.5 µM,-17.4% (inactive)
same,inhibition,[6]; [15],-11.9%
same,inhibition,[6]; [16],-19.1%
same,inhibition,[7]; [23],-12.9%
same,inhibition,[7]; at 0.5 µM,-25% (inactive)
same,inhibition,[7]; [24],-6.49%
same,inhibition,[8]; at 0.5 µM,-8.86% (inactive)
same,inhibition,[8]; [25],4.39%
same,inhibition,[8]; [26],-31.7%
same,inhibition,[9]; at 0.5 µM,-12.8% (inactive)
same,inhibition,[9]; [27],-14.2%
same,inhibition,"[9]; cisplatin combination, at 5 µM",-53.2%
same,inhibition,[9]; [28],-11.4%
same,inhibition,"[9]; single agent, at 5 µM",-17.3%
same,inhibition,[10]; at 0.5 µM,-17.6% (inactive)
same,inhibition,"[10]; cisplatin combo, at 5 µM",-19.1%
same,inhibition,[10]; [29],-3.59%
same,inhibition,[10]; [15],-29.1%
same,inhibition,"[10]; single agent, at 5 µM",-18.8%
same,inhibition,[11]; at 0.5 µM,-72% (inactive)
same,inhibition,[11]; [30],-50.2%
same,inhibition,[11]; [31],-82.8%
same,inhibition,"[11]; single agent, at 0.05 µM",4.62%
same,inhibition,"[11]; single agent, at 5 µM",-35%
O=C(Nc1ccccc1)OCC(CN1CCCCC1)OC(=O)Nc1ccccc1 (stereo not drawn),fluorescence slope change,[13],147% (active)
CC[N+](CC)(CC(=O)Nc1c(C)cccc1C)Cc1ccccc1,luciferase signal,[12],36 AU (inactive)
CCOc1ccc2nc(S(N)(=O)=O)sc2c1,luciferase signal,[12],40 AU (inactive)
C[C@@H](O)[C@H]1C(=O)N2C(C(=O)O)=C(SCCN=CN)C[C@H]12,z-score,[1],-0.195 (inactive) and 0.375 (inactive)
CC1CC(OC(=O)c2ccccc2O)CC(C)(C)C1 (stereo not drawn),luciferase signal,[12],140 AU (inactive)
CC(=O)CC(c1ccc([N+](=O)[O-])cc1)c1c(O)c2ccccc2oc1=O (stereo not drawn),fluorescence slope change,[13],22.3% (inactive)
O=C(Oc1ccccc1C(=O)O)c1ccccc1O,luciferase signal,[12],64 AU (inactive)
Cc1ncc(CO)c(CO)c1O,luciferase signal,[12],160 AU (inactive)
CC(=O)Oc1cc(C(C)C)c(OCCN(C)C)cc1C,z-score,[1],0.335 (inactive)
OC1(c2ccc(Cl)c(C(F)(F)F)c2)CCN(CCCC(c2ccc(F)cc2)c2ccc(F)cc2)CC1,luciferase signal,[12],60 AU (inactive)
CC1CCc2c(N3CCC(O)CC3)c(F)cc3c(=O)c(C(=O)O)cn1c23 (stereo not drawn),z-score,[1],1.2 (inactive)
CN(C(=O)CN(CCO)CC(=O)N(C)C(C)(C)Cc1ccccc1)C(C)(C)Cc1ccccc1,luciferase signal,[12],32 AU (inactive)
Cc1cccc(C)c1NC(=O)CN1CCN(CCCC(c2ccc(F)cc2)c2ccc(F)cc2)CC1,fluorescence slope change,[13],64.3% (active)
CCCCCCC[N+](CC)(CC)CCCCc1ccc(Cl)cc1,fluorescence slope change,[13],178% (active)
CC(=O)N[C@@H](CC(C)C)C(=O)O,luciferase signal,[12],56 AU (inactive)
CC(C)CCCC(C)N (stereo not drawn),luciferase signal,[12],56 AU (inactive)
